Screening results: PubChem BioAssay, National Center for Advancing Translational Sciences (NCATS)
This is a sample that favours compounds with a hit; in the whole collection about 19% have one here.
Chronic BCR inh = qHTS Assay to Find Inhibitors of Chronic Active B-Cell Receptor Signaling; Potency, µM (top dose mostly 46.1 µM), inactives show at the highest dose activity change, negative = inhibition, usual class: inhibitors; 0.05% of 340,000 active; ABC-DLBCL IkBa-CBG/CBR reporter, luminescence ratio, 4 h; active means well fitted inhibition curve with a large enough effect in the signal ratio, with a control signal flat, not every such curve was filed as active; inconclusive means small, poorly fitted or top-dose-only effect, or effect the other way, or a change in a side signal; the % refers to the signal ratio;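 further: potency means the concentration at half of the fitted maximal effect; plate controls were basal doxycycline-induced cells for no effect and cells given 10 µM MG132 for full effect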
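Cell line TMD8 (human ABC DLBCL), stably expressing tet-inducible CBG68-IkBa fusion and CBR; IMDM/0.5% FBS; cpd up to 46 uM; dox induction, 4 h, 37C/5% CO2; dual luminescence; green/red ratio; MG132 control.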
TDP1 cell noCPT = qHTS for Inhibitors of human tyrosyl-DNA phosphodiesterase 1 (TDP1): qHTS in cells in absence of CPT; DT40 Tdp1-/- hTDP1 cells, no CPT, ATP luminescence, 48 h; Potency, µM (top dose mostly 46.2 µM), without a hit: at the top dose activity change, negative = growth inhibition, hits mostly inhibitors; 15% of 420,000 active; further: potency means the concentration at half of the fitted maximal effect; on the % scale 0 is the no-effect control and ±100 the full control effect; nearly all actives have a fitted effect of over 55% in size
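Luminescent ATP content (CellTiter-Glo) served as the growth readout. Knockout chicken DT40 cells expressing human TDP1 were exposed to compounds without camptothecin for a minimum 48 hr at 37 °C.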
SW480 rereplic = A quantitative high throughput screen for small molecules that induce DNA re-replication in SW480 colon adenocarcinoma cells; Potency, µM (highest dose often 46.1 µM), for inactives: top-dose re-replication activation, usual class: activators; AID 624297, 2012; 1.8% of 340,000 active; SW480 DNA re-replication, Hoechst DNA content imaging, 48 h; further: potency means the concentration at half of the fitted maximal effect; % of control where 0% means no effect; nearly all actives have a fitted effect of over 55% in size
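Image-based DNA-content assay: after two days of treatment, nuclei were labelled with the DNA dye Hoechst and imaged, and hits were compounds raising the count of nuclei showing high fluorescence intensity.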
TDP1 cell CPT = qHTS for Inhibitors of human tyrosyl-DNA phosphodiesterase 1 (TDP1): qHTS in cells in presence of CPT | 12% of 420,000 active | chicken DT40 Tdp1-/-;hTDP1 cells + 20 nM CPT, ATP luminescence, 48 h | Potency, µM (top dose mostly 46.2 µM), for the others: top-dose activity change, negative = growth inhibition, usual class: inhibitors; further: potency means the concentration at half of the fitted maximal effect; on the % scale 0 is the no-effect control and ±100 the full control effect; nearly all actives have a fitted effect of over 55% in size
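Cell growth measured by CellTiter-Glo luminescence after a minimum 48 h, 37 C compound exposure with 20 nM CPT in Tdp1-knockout DT40 cells stably expressing hTDP1, seeded 400/well; qHTS titration format.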
MCF10A rereplic = A quantitative high throughput screen for small molecules that induce DNA re-replication in MCF 10a normal breast cells; Potency, µM (titrated, usually from 46.1 µM), without a hit: at the top dose activity, positive = re-replication, most hits filed as activators; MCF 10A DNA re-replication, Hoechst nuclear intensity, 48 h; AID 624296, 2012; 2.9% of 350,000 active; further: potency means the concentration at half of the fitted maximal effect; % of control where 0% means no effect; nearly all actives have a fitted effect of over 50% in size
IL1B secr inh = qHTS for Inhibitors of Inflammasome Signaling: IL-1-beta AlphaLISA Primary Screen | THP-1 LPS/ATP IL-1B secretion, AlphaLISA, 16 h; stronger effect = lower value | activity change, % at 57.5 µM | 4.7% of 360,000 active | AID 743279, 2014; in the data active means activity change below about -50%; inconclusive means mostly about -30% to -49%; further: on the % scale 0 is the no-effect control and ±100 the full control effect
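THP-1 cells pretreated 1 hr with compounds (up to 57.5 uM final), then stimulated with LPS (250 ng/mL final) plus ATP (1.25 mM final); secreted IL-1B measured by AlphaLISA after 16 hr, decreased signal indicating inhibition.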
* marks the source's active call; other numbers are inactive results; i = inactive; ? = inconclusive; . = no result given; [ ] = another dose, or the depositor's remark. Unless noted, the call rests on the fitted dose curve; in most records, active means well fitted curve in the direction sought with a large enough effect; inconclusive means small, poorly fitted or top-dose-only effect, or another doubt; inactive means no such curve, though single readings can be large; an effect the other way counts as inactive or inconclusive.

SMILES	Chronic BCR inh	TDP1 cell noCPT	SW480 rereplic	TDP1 cell CPT	MCF10A rereplic	IL1B secr inh
O=C(N/N=C/c1cccc(NC(=O)c2ccc(Cl)cc2)c1)c1ccc(O)cc1	?	14.6µM*	-5.7%	?	14.3%	?
Fc1ccc(-c2nc3c4ccccc4ccn3c2Cc2ccccc2C(F)(F)F)cc1	.	?	.	?	.	38.3
Cc1ccc(-c2csc(N/N=C/C=C/c3ccccc3)n2)cc1	6.2%	?	4.3%	?	8.9%	-28.1
COc1ccc2[nH]c(C)c(C(=O)CN3CCN(C/C=C/c4ccccc4)CC3)c2c1	?	?	?	18.4µM*	?	?
CCc1ccc(C(=O)c2cn(CC(=O)Nc3ccc4c(c3)OCCO4)c3ccc(F)cc3c2=O)cc1	.	-17.6%	.	-20.1%	.	.
CCOC(=O)c1nn(-c2ccc(OCC)cc2)c2nc(-c3ccco3)c(C#N)c(=O)n12	5.1%	23.1µM*	-3.9%	?	?	5.1
CCOC(=O)C1=C(COC(=O)Cc2ccccc2)NC(=O)NC1C (configuration not stated)	1.4%	2.9%	-7.9%	-5.1%	-1.2%	17.1
c1ccc(-c2nc(NCc3cccnc3)c3ccccc3n2)cc1	?	-16.3%	2.9%	0.7%	28.2%	?
CCCCNC(=S)N/N=C1\C(=O)c2cccc3cccc1c23	5.2%	25.9µM*	0.3%	?	11.6%	-8.6
CN(c1ccccc1)S(=O)(=O)c1cccc(NC(=O)C2CC(=O)N(Cc3ccccc3)C2)c1 (configuration not stated)	-1.0%	20.6µM*	-16.3%	16.4µM*	3.0%	-22.3
Nc1c(C(O)(C(F)(F)F)C(F)(F)F)cc(C(O)(C(F)(F)F)C(F)(F)F)c2ccccc12	?	?	28.1%	?	17.8µM*	-96.1*
C/C(=C\c1ccco1)CN1CCOc2ccc(CN3CCC(Oc4cccnc4)CC3)cc2C1	.	-33.2%	.	2.0%[9.04 µM]	.	.
CC1CC(C)CN(C(CCc2ccccc2)C(=O)NC2CCCCC2)C1 (configuration not stated)	.	-15.6%	.	?	.	6.9
CC(=O)c1ccc(NC(=O)CSc2nnc3c(n2)[nH]c2ccccc23)cc1	.	16.4µM*	.	?	.	.
COc1ccc(/C=N/Nc2ncnc(Cl)c2N)cc1OC	4.1%	?	-34.5%	4.6%	?	-15.4
Cc1ccc(C(=O)NCC(=O)OCC(=O)/C=C2\N(C)c3ccccc3C2(C)C)cc1C	-2.3%	?	-3.9%	16.4µM*	?	37.8
C[C@@H](C(=O)NC1CCCC1)N1C(=O)N2CCc3c([nH]c4ccccc34)[C@@]2(C)C1=O	-25.3%	?	1.8%	20.6µM*	1.3%	24.4
COc1ccccc1CNc1cc(-c2ccccc2C(F)(F)F)ncn1	.	1.46µM*	.	1.3µM*	.	.
CC1(C(=O)NCc2cccc3ccccc23)CCN1C(=O)C1(c2ccccc2)CCCC1 (configuration not stated)	.	20.6µM*	.	23.1µM*	.	-51.6*
C[C@H](CO)N1C[C@H](C)[C@@H](CN(C)S(C)(=O)=O)Oc2c(NC(=O)Nc3ccc4c(c3)OCO4)cccc2C1=O	?	-7.9%	-1.2%	-9.0%	1.7%	-16.5
COc1cc(SC)ccc1C(=O)Nc1ccc2c(c1)OCO2	?	7.5%	1.7%	-2.5%	21.0%	-63.1*
COc1ccc(C(=O)OCC2CC(c3ccccc3)=NO2)cc1OC (configuration not stated)	0.9%	?	-3.3%	23.1µM*	3.2%	-13.2
O=S(=O)(NC[C@@H]1CCC[C@H](CNS(=O)(=O)c2c(F)cccc2F)C1)c1ccc2c(c1)OCCO2	6.2%	.	.	.	.	.
CC(C)CCN1C(=O)c2ccccc2CC1(C)C(=O)NC1CCC(C)CC1 (configuration not stated)	.	?	.	-9.7%	.	.
Cc1noc(C)c1C(=O)OC(C)C(=O)c1ccc(C(C)(C)C)cc1 (configuration not stated)	.	-25.6%	.	-13.8%	.	13.0
SMILES	Chronic BCR inh	TDP1 cell noCPT	SW480 rereplic	TDP1 cell CPT	MCF10A rereplic	IL1B secr inh
c1ccc(Nc2ncnc3sc4c(c23)CCC4)cc1	-4.3%	-26.6%	1.4%	?	7.9%	21.5
C#CCCCCCCCCCCCc1ccco1	.	?	.	6.1%	.	.
O=C(Nc1cccc(S(=O)(=O)N2CCCC2)c1)c1cc(-c2ccccn2)nc2ccccc12	-3.2%	20.6µM*	-33.5%[1.84 µM]	23.1µM*	-12.5%	?
CC1(C)Cc2cccc(OCC(=O)OCC(=O)Nc3ccc(S(N)(=O)=O)cc3)c2O1	.	3.3%	.	-16.9%	.	19.1
CC(NC(=O)[C@H](C)N1C(=O)N2CCc3c([nH]c4ccccc34)[C@@]2(C)C1=O)c1ccccc1 (some centres not stated)	?	?	4.6%	16.4µM*	16.4%	15.2
Cc1cccc(N(CC(=O)NCc2ccco2)S(=O)(=O)c2ccccc2)c1	.	-19.8%	.	?	.	-10.9
COCCn1c(C)cc(C(=O)CSc2nc(C)c(C)c(C)n2)c1C	?	23.1µM*	1.1%	29.1µM*	?	-6.4
Cc1ccc([C@H]2N[C@]3(CCCN(Cc4ccc(Br)cc4)C3=O)[C@H]3C(=O)N(C)C(=O)[C@@H]23)cc1	.	13µM*	.	3.3%	.	14.4
Cc1ccc(CSC2=Nc3ccccc3C3=NC(CCC(=O)NCc4cccs4)C(=O)N23)cc1 (configuration not stated)	?	?	.	-29.2%	.	.
COc1ccccc1NC(=O)Nc1nc(CC(=O)NCc2c(F)cccc2F)cs1	?	20.6µM*	-70.9%	?	?	-10.6
CCCn1c(SCC(=O)N2CCN(c3ccccc3)CC2)nc2ccccc2c1=O	?	?	-7.8%	?	15.7%	-1.2
CCCNC(=O)c1ccc2c(=O)c(O)c(-c3ccc(C)cc3)[nH]c2c1	0.4%	?	?	?	?	72.3
CCCC/C=C/[C@H](c1ccccc1)[C@H](CO)Cc1cccnc1	.	16.4µM*	-11.6%	?	3.9%	-11.1
CN1/C(=C\C(=O)C[n+]2ccc3ccccc3c2)C(C)(C)c2ccccc21	0.8%	0.291µM*	?	0.651µM*	?	-52.9*
CC(C)c1ccc(/C=C/C(=O)N2CCOCC2)cc1	?	-2.7%	0.7%	1.0%	?	-12.6
COc1ccc(/C=C2/SC(=S)N(CCCC(=O)N3CCN(C)CC3)C2=O)cc1	?	20.6µM*	-2.5%	?	?	i
COc1cc(SC)ccc1C(=O)Nc1ccc(OCC(=O)N2CCOCC2)cc1	?	?	-5.3%	-7.2%	-4.9%	.
